# Experimental data taken from PubChem BioAssay.
# Calls of active or inactive are those of the source.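 Rule for the calls, unless noted: active = visually confirmed hit in the image check and inhibition above 20%; inconclusive = visually confirmed hit but inhibition not above 20%; inactive = no visual hit in the image check.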
# Experiment: inhibitors of mutant huntingtin aggregation, primary screen, imaging, exon1htt(103Q)mCFP cells, high-content imaging (AID 483;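 active = visual image review flags a hit and inhibition of aggregation exceeds 20%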;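 note: compound exposure lasted 3 days before fixation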;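 for nuclei count: percent of the per-plate median nuclei count of sample wells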)
# Settings: exon1htt(103Q)mCFP cell line, aggregate imaging, at 2 µM; inhibition of aggregation: stronger effect = higher value; nuclei count: measured here: cell count, toxicity
Structure (SMILES),inhibition of aggregation,nuclei count [%]
NC(N)=Nc1nc(CSCC/C(N)=N/S(N)(=O)=O)cs1,0.8% (inactive),101
COc1ccc(-c2coc3cc(O)cc(O)c3c2=O)cc1,9.1% (inactive),116
COc1cc2nc(N3CCN(C(=O)C4CCCO4)CC3)nc(N)c2cc1OC (stereo not drawn),-7.9% (inactive),82
CC(=O)O[C@@]12CO[C@@H]1C[C@H](O)[C@@]1(C)C(=O)[C@H](O)C3=C(C)[C@@H](OC(=O)[C@H](O)[C@@H](NC(=O)OC(C)(C)C)c4ccccc4)C[C@](O)([C@@H](OC(=O)c4ccccc4)[C@H]21)C3(C)C,-77% (inactive),4.4
C1CNCCNCCCNCCNC1,19.7% (inactive),100

# Experiment: inhibitors of E-selectin induction by TNFa, primary screen, imaging, HUVEC, immunofluorescence, MLSMR starter and 10KST1 sets (AID 487);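 for inhibition: signal is fraction of cell area covered by stained E-selectin grains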;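 for nuclei count: 100% = median nuclei count of all wells on the same plate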
# Settings: HUVEC TNFalpha-induced E-selectin immunofluorescence imaging, at 2 µM; inhibition: stronger effect = higher value; nuclei count: measured here: cell number, toxicity
Structure (SMILES),nuclei count [%],inhibition
CN1CCN(C2=Nc3cc(Cl)ccc3Nc3ccccc32)CC1,132,-176% (inactive)
CCN(CC)CCNC(=O)c1ccc(N)cc1,133,-57.1% (inactive)
CCOC(=O)C(OC(=O)c1sc(=S)n(C)c1C)C(C)=O (stereo not drawn),86.4,-34.4% (inactive)
COc1ccc(Cn2ccnc2)cc1Br,141,-47% (inactive)
CC1(C)CC(=O)C=C(N=CC2=C(O)CC(C)(C)CC2=O)C1,174,-39.1% (inactive)
CC1(C)CC(=O)C(C=N)=C(O)C1,169,-29.4% (inactive)
COc1cc(C(=O)Nc2ccccn2)cc(OC)c1OC,165,-234% (inactive)
CN(C)CCCN1c2ccccc2CCc2ccccc21,128,-9.2% (inactive)
CC1(C)S[C@@H]2[C@H](NC(=O)[C@H](N)c3ccccc3)C(=O)N2[C@H]1C(=O)O,131,-51.2% (inactive)
CCOC(=O)C(Oc1ccc(=O)[nH]n1)C(C)=O (stereo not drawn),105,-70.7% (inactive)
Fc1ccc(C(c2ccc(F)cc2)N2CCN(C/C=C/c3ccccc3)CC2)cc1,124,-61.3% (inactive)
O=P(Cc1nnco1)(c1ccccc1)c1ccccc1,176,0.9% (inactive)
COc1ccc(OCC(=O)OCCN(C)C)cc1,170,-159% (inactive)
C=CCNc1nc(C2(C)CC3(CC(C)(C)OC3=O)C(=O)O2)cs1 (stereo not drawn),155,-142% (inactive)
CCCCCOc1ccc(Cl)cc1CN1CCOCC1,110,-77.3% (inactive)
COC(=O)C1C(=O)NCC1c1ccccc1 (stereo not drawn),81.1,1.3% (inactive)
CC(=O)Oc1oc(-c2ccccc2)nc1/C=N/c1ccccn1,147,-20.4% (inactive)
NC(N)=Nc1nc(CSCC/C(N)=N/S(N)(=O)=O)cs1,116,-48.3% (inactive)
CC1(C)CC(=O)C=C(NCCO)C1,146,-18.5% (inactive)

Structure (SMILES),nuclei count [%],inhibition
O=C(NCCO)C1(c2ccccc2)CCCC1,87.4,-0.2% (inactive)
COc1cc2nc(N3CCN(C(=O)C4CCCO4)CC3)nc(N)c2cc1OC (stereo not drawn),105,-29.4% (inactive)
Nc1nc2c(ncn2COCCO)c(=O)[nH]1,98.5,-45.2% (inactive)
Cc1cc(N/C=C/C(=O)c2cccc3ccccc23)no1,95.6,-51% (inactive)
Cc1nnc(NS(=O)(=O)c2ccc(N)cc2)s1,125,-81.2% (inactive)
Cc1nc2sc(C)c(C)c2c(=O)o1,180,-24.2% (inactive)
CC[C@H]1CN2CCc3cc(OC)c(OC)cc3[C@@H]2C[C@@H]1C[C@H]1NCCc2cc(OC)c(OC)cc21,103,103% (active)
CC1=NS(=O)(=O)c2cc(Cl)ccc2N1,105,-68% (inactive)
O=C(NCC1CCCCN1)c1cc(OCC(F)(F)F)ccc1OCC(F)(F)F (stereo not drawn),107,-29.3% (inactive)
CC[C@]1(O)C[C@@H]2CN(CCc3c([nH]c4ccccc34)[C@@](C(=O)OC)(c3cc4c(cc3OC)N(C)[C@H]3[C@@](O)(C(=O)OC)[C@H](OC(C)=O)[C@]5(CC)C=CCN6CC[C@]43[C@@H]65)C2)C1,78,-205% (inactive)
O=C(CCN1CCc2ccccc21)c1ccc2c(c1)OCCO2,144,-46.2% (inactive)
O=C(c1ccc(N2C(=O)C3CC=C(Cl)CC3C2=O)cc1)N1CCCCC1 (stereo not drawn),163,-148% (inactive)
COc1ccc([C@@H]2Sc3ccccc3N(CCN(C)C)C(=O)[C@@H]2OC(C)=O)cc1,104,-27.1% (inactive)
COc1ccc[nH]c1=O,156,-53.5% (inactive)
O=C(CCCN1CCC(O)(c2ccc(Cl)cc2)CC1)c1ccc(F)cc1,130,-112% (inactive)
CCn1cc(/C=N/O)c(C)n1,153,-98.3% (inactive)
CC(C)(C#N)C(C)(C)c1nn[nH]n1,72.6,-15.5% (inactive)
O=C(O)c1ccc(COCC(F)(F)C(F)F)o1,150,-92.5% (inactive)

# Experiment: DUSP6 inhibitors restoring Erk phosphorylation by chemical complementation, primary imaging in DUSP6-transfected HeLa (AID 609)
# Settings: HeLa MKP-3 transfected, phospho-Erk imaging KS statistic; measured here: cell density z-score; at 10 µM; cells stimulated with TPA for 15 min
row,Structure (SMILES),z-score
1,CN1CCN(C2=Nc3cc(Cl)ccc3Nc3ccccc32)CC1,-0.235
2,CCN(CC)CCNC(=O)c1ccc(N)cc1,1.09
3,CCOC(=O)C(OC(=O)c1sc(=S)n(C)c1C)C(C)=O (stereo not drawn),0.548
4,COc1ccc(Cn2ccnc2)cc1Br,-0.527
5,CC1(C)CC(=O)C=C(N=CC2=C(O)CC(C)(C)CC2=O)C1,-0.899
6,CC1(C)CC(=O)C(C=N)=C(O)C1,-0.419
7,COc1cc(C(=O)Nc2ccccn2)cc(OC)c1OC,-0.193
8,CN(C)CCCN1c2ccccc2CCc2ccccc21,-0.894
9,CC1(C)S[C@@H]2[C@H](NC(=O)[C@H](N)c3ccccc3)C(=O)N2[C@H]1C(=O)O,-0.832
10,CCOC(=O)C(Oc1ccc(=O)[nH]n1)C(C)=O (stereo not drawn),-0.778
11,Fc1ccc(C(c2ccc(F)cc2)N2CCN(C/C=C/c3ccccc3)CC2)cc1,-0.381
12,O=P(Cc1nnco1)(c1ccccc1)c1ccccc1,0.578
13,COc1ccc(OCC(=O)OCCN(C)C)cc1,-1.95
14,C=CCNc1nc(C2(C)CC3(CC(C)(C)OC3=O)C(=O)O2)cs1 (stereo not drawn),0.249
15,CCCCCOc1ccc(Cl)cc1CN1CCOCC1,-0.264
16,COC(=O)C1C(=O)NCC1c1ccccc1 (stereo not drawn),5.99
17,CC(=O)Oc1oc(-c2ccccc2)nc1/C=N/c1ccccn1,-0.443
18,NC(N)=Nc1nc(CSCC/C(N)=N/S(N)(=O)=O)cs1,-1.28
19,CC1(C)CC(=O)C=C(NCCO)C1,1.01
20,COc1ccc(-c2coc3cc(O)cc(O)c3c2=O)cc1,-0.996

row,Structure (SMILES),z-score
1,O=C(NCCO)C1(c2ccccc2)CCCC1,-1.49
2,COc1cc2nc(N3CCN(C(=O)C4CCCO4)CC3)nc(N)c2cc1OC (stereo not drawn),1.01
3,Nc1nc2c(ncn2COCCO)c(=O)[nH]1,-1.3
4,Cc1cc(N/C=C/C(=O)c2cccc3ccccc23)no1,-0.324
5,Cc1nnc(NS(=O)(=O)c2ccc(N)cc2)s1,0.0804
6,Cc1nc2sc(C)c(C)c2c(=O)o1,-0.563
7,CC(=O)O[C@@]12CO[C@@H]1C[C@H](O)[C@@]1(C)C(=O)[C@H](O)C3=C(C)[C@@H](OC(=O)[C@H](O)[C@@H](NC(=O)OC(C)(C)C)c4ccccc4)C[C@](O)([C@@H](OC(=O)c4ccccc4)[C@H]21)C3(C)C,-1.36
8,CC[C@H]1CN2CCc3cc(OC)c(OC)cc3[C@@H]2C[C@@H]1C[C@H]1NCCc2cc(OC)c(OC)cc21,0.501
9,CC1=NS(=O)(=O)c2cc(Cl)ccc2N1,0.557
10,O=C(NCC1CCCCN1)c1cc(OCC(F)(F)F)ccc1OCC(F)(F)F (stereo not drawn),0.584
11,CC[C@]1(O)C[C@@H]2CN(CCc3c([nH]c4ccccc34)[C@@](C(=O)OC)(c3cc4c(cc3OC)N(C)[C@H]3[C@@](O)(C(=O)OC)[C@H](OC(C)=O)[C@]5(CC)C=CCN6CC[C@]43[C@@H]65)C2)C1,-0.32
12,O=C(CCN1CCc2ccccc21)c1ccc2c(c1)OCCO2,-0.121
13,O=C(c1ccc(N2C(=O)C3CC=C(Cl)CC3C2=O)cc1)N1CCCCC1 (stereo not drawn),0.548
14,COc1ccc([C@@H]2Sc3ccccc3N(CCN(C)C)C(=O)[C@@H]2OC(C)=O)cc1,0.794
15,COc1ccc[nH]c1=O,-0.586
16,O=C(CCCN1CCC(O)(c2ccc(Cl)cc2)CC1)c1ccc(F)cc1,1.12
17,CCn1cc(/C=N/O)c(C)n1,1.83
18,CC(C)(C#N)C(C)(C)c1nn[nH]n1,1.29
19,O=C(O)c1ccc(COCC(F)(F)C(F)F)o1,-0.0306
